Data on ten molecules can be found in PubChem BioAssay (EPA / NIEHS).

A short description of assay [1]: Tanguay_ZF_120hpf_PFIN_legacy: (Legacy) Oregon State University Tanguay Lab 120 Hour Post-fertilization zebrafish Assay for Pectoral Fin Malformation (AID 2283648).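 Note: each larva judged yes or no for fin defect by brightfield with dead larvae skipped.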 In outline: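 Tropical 5D wild-type embryos, dechorionated with pronase at 4 hpf, were placed singly in wells at 6 hpf and statically exposed until 120 hpf at 28C, sealed and dark, with 0.64% (vol/vol) final DMSO; pectoral fin malformation scored present/absent.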

The nature of assay [2]: Tanguay_ZF_120hpf_CFIN_legacy: (Legacy) Oregon State University Tanguay Lab 120 Hour Post-fertilization zebrafish Assay for Caudal Fin Malformation (AID 2283649). The method, boiled down:
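Dechorionated Tropical 5D wild-type embryos, one per well from 6 hpf, static exposure to 120 hpf at 28C in 0.64% DMSO. Caudal fin malformation scored by brightfield as present/absent; not scored in dead embryos.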

Assay [3] is described as follows: Tanguay_ZF_120hpf_PIG_legacy: (Legacy) Oregon State University Tanguay Lab 120 Hour Post-fertilization zebrafish Assay for Pigmentation Malformation (AID 2283650). The method, boiled down: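 Tropical 5D wild-type zebrafish embryos, dechorionated with pronase at 4 hpf, were exposed singly from 6 hpf to 120 hpf statically at 28C in sealed, dark plates with 0.64% DMSO; pigmentation scored present/absent by brightfield microscopy, fitted against DMSO.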

Assay [4] in a line: Tanguay_ZF_120hpf_CIRC_legacy: (Legacy) Oregon State University Tanguay Lab 120 Hour Post-fertilization zebrafish Assay for Circulatory Malformation (AID 2283651). In outline:
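Dechorionated wild-type 5D zebrafish embryos, one per well, statically exposed from 6 to 120 hpf at 28C with 0.64% DMSO; circulatory malformation scored present/absent by brightfield microscopy at 120 hpf, dead embryos excluded.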

Assay [5] is described as follows: Tanguay_ZF_120hpf_NC_legacy: (Legacy) Oregon State University Tanguay Lab 120 Hour Post-fertilization zebrafish Assay for Notochord and Tail Malformation (AID 2283656). The method, boiled down:
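Dechorionated Tropical 5D wild-type zebrafish embryos, one per well from 6 hpf, statically exposed to 120 hpf at 28C in 0.64% DMSO final. Notochord distortion scored present/absent by brightfield; dead embryos excluded.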

Read-out in assay [6]: ABC Transporter (ABCB1), ABCB1 (gene 5243)
The assay can be described thus: CLD_ABCB1_6hr: CellzDirect (CLD) Gene Expression Assay for ABC Transporter (ABCB1) at 6 hours (AID 2283659).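 Note: hits raise ABCB1 transcript above the DMSO vehicle baseline.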 In outline: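 Primary human hepatocytes (two donor preparations) dosed daily for two days with chemicals at multiple concentrations, 0.2% DMSO vehicle; harvested 6 h post-dose. ABCB1 mRNA induction quantified by qNPA chemiluminescence; gain-of-signal fitted versus DMSO.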

The subject of assay [7] is Thyroperoxidase (TPO), gene 54314. As to the kind of experiment: CCTE_Simmons_AUR_rTPO: CCTE's Amplex UltraRed Assay for Thyroperoxidase (TPO) Inhibition, Simmons Lab (AID 2283662).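 Note: potency for loss of signal meaning inhibition of peroxidase activity.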 The method, boiled down:
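Rat thyroid microsomal TPO + 25 uM AUR in 200 mM K phosphate; cpd 5 nM–87.5 uM [final], 8 conc, 0.5% DMSO; 300 uM H2O2 starts rxn; 37C dark 30 min; endpoint FI 544/590 nm; n=3.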

Assay [8] can be described thus: CCTE_Simmons_CellTiterGLO_HEK293T: Viability Assessment in CCTE's Assays for Thyroperoxidase (TPO) Inhibition, Simmons Lab (AID 2283665). The method, boiled down: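 HEK293T cells in DMEM with 1% FBS, dosed 24 h at 37C with 8 concentrations, 5 nM–87.5 uM final, 0.5% DMSO. ATP measured by CellTiter Glo luminescence; loss of signal vs DMSO, three biological replicates.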
Background: Cellular ATP, detected with luciferase, serves as a proxy for viable cell number.

Assay [9] in a line: Tanguay_ZF_120hpf_TR_legacy: (Legacy) Oregon State University Tanguay Lab 120 Hour Post-fertilization zebrafish Assay for Touch Response (AID 2283667). The method, boiled down: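 Tropical 5D wild-type zebrafish embryos were exposed statically in sealed, foil-covered plates at 28C until 120 hpf, with 0.64% (vol/vol) final DMSO. Touch response was scored as present or absent; embryos that died were not scored.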

A short description of assay [10]: CLD_ACTIN_24hr: CellzDirect (CLD) Gene Expression Assay for Baseline Control (Actin) at 24 hours (AID 2283670). The method, boiled down: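 Primary human hepatocytes dosed over multiple concentrations with 0.2% DMSO vehicle; actin mRNA measured at 24 h by qNPA chemiluminescence. Background control endpoint, fitted as gain of signal versus DMSO.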
Read-out in assay [11]: glucuronosyltransferase (UGT1A1), UGT1A1 (gene 54658)
The assay can be described thus: CLD_UGT1A1_6hr: CellzDirect (CLD) Gene Expression Assay for glucuronosyltransferase (UGT1A1) at 6 hours (AID 2283672). In outline:
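Primary human hepatocytes from two donor preparations, dosed with fresh solutions in 0.2% DMSO, harvested at 6 h. UGT1A1 mRNA measured by qNPA chemiluminescence; induction fitted upward versus DMSO.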

Read-out in assay [12]: xenobiotic metabolism (CYP1A1), CYP1A1 (gene 1543)
As to the kind of experiment: CLD_CYP1A1_24hr: CellzDirect (CLD) Gene Expression Assay for xenobiotic metabolism (CYP1A1) at 24 hours (AID 2283673). The method, boiled down: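 Primary human hepatocytes dosed daily with fresh solutions in 0.2% DMSO vehicle. mRNA measured at 24 h by quantitative nuclease protection assay with chemiluminescence; gain-of-signal fit versus DMSO, with morphology-based cytotoxicity flags.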

The nature of assay [13]: Tanguay_ZF_120hpf_TRUN_legacy: (Legacy) Oregon State University Tanguay Lab 120 Hour Post-fertilization zebrafish Assay for Truncated Body (AID 2283655). In outline: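 Dechorionated Tropical 5D wild-type embryos placed singly from 6 hpf and statically exposed to 120 hpf at 28C, final DMSO 0.64%. Truncated body scored as present/absent by brightfield; not scored in dead embryos.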

Read-out in assay [14]: sulfotransferase (SULT2A), SULT2A1 (gene 6822)
As to the kind of experiment: CLD_SULT2A_6hr: CellzDirect (CLD) Gene Expression Assay for sulfotransferase (SULT2A) at 6 hours (AID 2283669).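 Note: hits raise transcript level above the DMSO vehicle baseline.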 In outline: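 Primary human hepatocytes from two donor preparations were dosed daily with chemicals or 0.2% DMSO and harvested at 6 h. Transcript induction read by qNPA chemiluminescence, fitted for gain of signal relative to DMSO; morphology-based cytotoxicity annotated.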

Read-out in assay [15]: solute carrier (SLC10A1), SLC10A1 (gene 6554)
The assay can be described thus: LTEA_HepaRG_SLC10A1: Life Technologies and Expression Analysis (LTEA) Assay for solute carrier (SLC10A1) using HepaRG (AID 2283657; active = hit-call score of the fitted dose curve at least 0.9, where 1 is the maximum; inactive = score below 0.9). Particulars: mRNA level, 48 h; actives raise or lower the signal. In outline:
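Differentiated HepaRG cells were plated 48 h, then exposed in serum-free induction medium for 48 h to 8 concentrations (top 100 uM, half-log steps, 0.5% DMSO). SLC10A1 mRNA was quantified by qRT-PCR normalized to ACTB, GAPDH, POLR2A; bidirectional fit versus DMSO.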

Read-out in assay [16]: matrix metalloproteinase-1 (MMP1), MMP1 (gene 4312)
The assay can be described thus: LTEA_HepaRG_MMP1: Life Technologies and Expression Analysis (LTEA) Assay for matrix metalloproteinase-1 (MMP1) using HepaRG (AID 2283658; active = hit-call score of the fitted dose curve at least 0.9, where 1 is the maximum; inactive = score below 0.9). Particulars: mRNA level, 48 h; actives raise or lower the signal. The method, boiled down: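 Differentiated human HepaRG cells, 48 h post-plating in serum-free induction medium, were exposed 48 h to eight half-log concentrations topping at 100 uM in 0.5% DMSO, duplicate. MMP1 mRNA measured by Fluidigm TaqMan qRT-PCR, normalized to ACTB, GAPDH, POLR2A; bidirectional fits versus DMSO.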

Read-out in assay [17]: Cytochrome P450 (CYP24A1_1), CYP24A1 (gene 1591)
As to the kind of experiment: LTEA_HepaRG_CYP24A1_1: Life Technologies and Expression Analysis (LTEA) Assay for Cytochrome P450 (CYP24A1_1) using HepaRG (AID 2283671; active = hit-call score of the fitted dose curve at least 0.9, where 1 is the maximum; inactive = score below 0.9). Particulars: mRNA level, 48 h; actives raise or lower the signal. The method, boiled down:
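HepaRG, 48 h exposure, 8-pt half-log series from 100 uM in 0.5% DMSO, duplicates. Readout: TaqMan qRT-PCR of CYP24A1 mRNA, housekeeping-normalized (ACTB/GAPDH/POLR2A). Bidirectional curve fit vs DMSO baseline.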

Inconclusive results are not listed. The source made the active and inactive calls. Rule for the calls, unless noted: active = hit-call score of the fitted dose curve at least 0.9, where 1 is the maximum; inconclusive = response in the unintended direction; inactive = score below 0.9.

As to `COP(=O)(OC)OC=C(Cl)Cl`, the outcome in [1], in assay [2], in assay [3], in assay [4], in [5] and in assay [6] was inactive. In addition, the molecule was classed as inactive in assay [8], in assay [9], in assay [10], in assay [11] and in [12]. The AC50 in assay [7] is 21 µM (active).
For the molecule `O=C(O)CCCOc1ccc(Cl)cc1Cl`, the result in assay [2], in assay [3], in assay [4], in assay [13], in assay [5] and in [6] was inactive. In addition, the call in [9], in assay [14], in assay [10] and in assay [11] was inactive.
As to `Cc1cc(C)nc(NC(=O)NS(=O)(=O)c2ccccc2C(=O)OC2COC2)n1`, the molecule was classed as inactive in assay [14], in assay [10] and in [11].
In the case of `CC(C)OC(=O)Nc1cccc(Cl)c1`, the result in [1], in assay [2], in [3], in assay [13], in assay [5] and in assay [6] was inactive. Also, the call in assay [9] and in assay [11] was inactive. Further, the AC50 in assay [12] is 5.63 µM (active).
As to `CCC(C)Nc1c([N+](=O)[O-])cc(C(C)(C)C)cc1[N+](=O)[O-]` (stereo not drawn), the molecule was classed as inactive in [1], in [2], in assay [3], in [13], in [16] and in assay [6]. The molecule was classed as inactive in assay [9], in assay [14], in assay [17] and in assay [11]. In addition, the half-maximal activity concentration (AC50) in assay [15] is 72.9 µM (active).
Turning to `COC(=O)c1ccccc1S(=O)(=O)NC(=O)Nc1nc(C)nc(OC)n1`, the outcome in assay [6] and in [10] was inactive.
As for `COC(=O)c1ccccc1CS(=O)(=O)NC(=O)Nc1nc(OC)cc(OC)n1`, the outcome in [6], in assay [14] and in assay [11] was inactive.
Turning to `OCCOc1ccccc1`, the molecule was classed as inactive in assay [1], in [2], in [3], in assay [4] and in [6].
Regarding `CCOc1nc(NC)nc(NC(=O)NS(=O)(=O)c2ccccc2C(=O)OC)n1`, the outcome in assay [6], in assay [14], in [10] and in assay [11] was inactive.
Take `CNC(=O)CSP(=S)(OC)OC`: the call in assay [1], in [2], in assay [4], in assay [5], in assay [8] and in assay [9] was inactive. For the same molecule, the molecule was classed as inactive in assay [10] and in assay [11]. Further, the AC50 in assay [7] was 7.2 µM (active).

As usually defined, the AC50 is the midpoint of the concentration-response curve, whichever way the signal moves.
